In PubChem BioAssay AID485346 (Sanford-Burnham Center for Chemical Genomics, 2010) one finds inhibition data, which are given here for 97 compounds.

Screen size: about 330,000 compounds; about 10,000 (3%) were called active. The sample holds actives, similar compounds and a random draw of the others, so the mix is not that of the screen. A number with no mark means an inactive call.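 The calls were made as follows: active = inhibition of at least 50% at 8 µM in the primary screen; inactive = the rest.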

Chain of Protein Mdm4 (Homo sapiens) + E3 ubiquitin-protein ligase Mdm2 (Homo sapiens) (O15151 whole entry, looked up): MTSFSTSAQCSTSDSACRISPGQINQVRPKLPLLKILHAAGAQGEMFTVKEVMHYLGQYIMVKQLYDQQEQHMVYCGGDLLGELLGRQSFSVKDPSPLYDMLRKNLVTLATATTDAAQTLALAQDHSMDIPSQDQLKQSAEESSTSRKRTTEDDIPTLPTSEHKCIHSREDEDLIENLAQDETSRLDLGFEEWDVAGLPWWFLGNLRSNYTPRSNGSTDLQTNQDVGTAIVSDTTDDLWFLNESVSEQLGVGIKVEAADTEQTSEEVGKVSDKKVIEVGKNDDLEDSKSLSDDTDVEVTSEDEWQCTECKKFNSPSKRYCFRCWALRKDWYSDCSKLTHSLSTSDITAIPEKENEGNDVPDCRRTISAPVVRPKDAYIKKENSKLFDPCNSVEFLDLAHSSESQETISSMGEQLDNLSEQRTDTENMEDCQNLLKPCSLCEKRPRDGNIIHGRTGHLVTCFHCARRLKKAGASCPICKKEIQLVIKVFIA
Chain of Protein Mdm4 (Homo sapiens) + E3 ubiquitin-protein ligase Mdm2 (Homo sapiens) (Q00987 whole entry, looked up): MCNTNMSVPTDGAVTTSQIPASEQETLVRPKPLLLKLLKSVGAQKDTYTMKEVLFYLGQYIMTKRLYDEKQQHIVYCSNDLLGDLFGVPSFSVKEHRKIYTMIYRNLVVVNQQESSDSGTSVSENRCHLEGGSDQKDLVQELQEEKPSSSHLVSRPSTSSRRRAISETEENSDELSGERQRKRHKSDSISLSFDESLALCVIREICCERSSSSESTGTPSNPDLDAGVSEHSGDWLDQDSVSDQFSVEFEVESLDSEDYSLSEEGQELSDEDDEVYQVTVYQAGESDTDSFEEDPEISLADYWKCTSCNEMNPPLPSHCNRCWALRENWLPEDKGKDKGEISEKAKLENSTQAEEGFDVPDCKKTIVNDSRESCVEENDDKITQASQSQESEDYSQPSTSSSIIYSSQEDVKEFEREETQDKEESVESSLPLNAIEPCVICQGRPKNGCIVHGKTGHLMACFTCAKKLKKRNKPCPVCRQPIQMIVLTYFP

The assay concerns the target Protein Mdm4 (Homo sapiens) + E3 ubiquitin-protein ligase Mdm2 (Homo sapiens) (UniProt O15151+Q00987). Nature of the assay: disruptors of Mdm2/MdmX RING complex – cell-based, luminescence, split luciferase, SaOS-2, uHTS, primary screen (AID 485346). The settings on record: SaOS-2 split-luciferase Mdm2/MdmX complementation, at 8 µM, stronger effect = higher value.
With `CN(Cc1ccccc1)C(=O)CSc1nc2ccccc2[nH]1`, the inhibition is -10.7%.

Regarding `Cc1cc(NC(=O)CCC(=O)N(Cc2ccccc2)C(C(=O)NC2CCCC2)c2ccc(C)o2)no1` (configuration not stated), the inhibition was 16.1%.

`CN(C)CCn1c(=S)[nH]c2ccc(Cl)cc2c1=O`: the inhibition is 8.17%.

Turning to `CCCc1ccc(C(=O)COC(=O)CN2C(=O)NC3(CCCCC3C)C2=O)cc1` (configuration not stated), the inhibition is 11.7%.

As for `CC[C@@H]1CCCCc2ccccc2[C@@H](C(=O)C[C@H](O)CC(C)=O)OC1=O`, the inhibition was 33%.

Regarding `COc1ccccc1C(=O)NC(=S)Nc1ccccc1N1CCCCC1`, the inhibition was 30%.

As to `Cc1cc(C(=O)NC2CCCc3c2cnn3-c2cccc(C)c2C)c(C)o1` (configuration not stated), the inhibition was 68% (active).

Regarding `Cn1c(CC(=O)NNC(=O)c2ccccc2F)nc2ccccc21`, the inhibition was 8.1%.

`CC(C)c1ccccc1OCC(O)CN(CC(O)COc1cccc2ccccc12)C(C)C` (configuration not stated): the inhibition is 59.8% (active).

For `Cc1cc(NS(=O)(=O)c2ccc(NC(=O)c3cccc(OC(F)F)c3)cc2)nc(C)n1`, the inhibition was -4.83%.

With `COc1ccc(-c2cc(-c3ccc(N)cc3)nc(N)c2C#N)cc1OC`, the inhibition is 32.6%.

With `Cc1cc(C)nc(NC(=O)/C=C/c2ccc(Cl)cc2)n1`, the inhibition is 6.82%.

In the case of `NC(=O)C1CCN(C(=O)c2ccc(-c3ccccc3)cc2)CC1`, the inhibition was 13.3%.

Take `CCCOc1cccc(C(=O)Nc2nnn(CCC)n2)c1`: the inhibition was -17.9%.

As to `COCc1cc(C)n(CC(=O)NCC2CCCO2)c(=O)c1C#N` (configuration not stated), the inhibition was -12.8%.

On to `O=C(Nc1nnc(-c2ccccc2)o1)c1cc(-c2cccs2)nc2ccccc12`, for which the inhibition was 51% (active).

For the compound `C[C@@H](C(=O)N1CCNCC1)n1cc(CCC(=O)O)nn1`, the inhibition is 3.92%.

With `COc1ccc(OC)c(NC(=O)c2sc3nc(C)cc(C)c3c2N)c1`, the inhibition was 58.3% (active).

With `COc1ccc(-c2cc(C(F)(F)F)nc(S(C)(=O)=O)n2)cc1OC`, the inhibition was 94.6% (active).

For `Cc1ccc(-c2nc3ccccc3[nH]2)cc1NC(=O)c1sc2ccccc2c1Cl`, the inhibition is 99.3% (active).

Take `Cc1[nH]n(C(N)=S)c(=O)c1N=Nc1ccc(Cl)cc1Cl`: the inhibition is -31.8%.

As for `CC(=NC1CCN(Cc2ccccc2)CC1)c1c(O)[nH]c(=O)[nH]c1=O`, the inhibition was 10.7%.

With `Cc1ccc(N(Cc2cc3ccccc3[nH]c2=O)C(=O)c2cccs2)cc1`, the inhibition is -12.3%.

As to `COc1cccc(C(=O)Nc2nc3ccc(S(C)(=O)=O)cc3s2)c1`, the inhibition is -20.5%.

In the case of `CCOC(=O)c1c(-c2ccc(C)cc2)csc1/N=C(\C)C1=C(O)c2ccccc2C1=O`, the inhibition is 63.4% (active).

As for `CC(=O)Nc1ccc(S(=O)(=O)Nc2nc3n(n2)C(c2ccccc2)CC(=O)N3)cc1` (configuration not stated), the inhibition is 12.5%.

Consider `Cc1nn(Cc2ccccc2)c(C)c1C(=O)NCCN1C(=O)S/C(=C\c2ccc(F)cc2)C1=O`, for which the inhibition is 26.7%.

Regarding `Cc1ccc(NC(=O)c2nc[nH]c2C(=O)N[C@@H](CCCCNC(=O)OC(C)(C)C)C(=O)OC(C)(C)C)cc1`, the inhibition was 31.7%.

As to `Cc1cccc(N2C(=O)N3[C@H](c4ccc(F)cc4)[C@@H]4C(=O)N(C5CCCCC5)C(=O)[C@@H]4[C@]3(Cc3ccccc3)C2=O)c1`, the inhibition was 18.2%.

For `COC(=O)c1ccc(/C=N/OCC(=O)Nc2cc(F)ccc2F)cc1`, the inhibition was -13.4%.

Turning to `CC(C)(C)NC(=O)NC(=O)CN1CCC(Cc2ccccc2)CC1`, the inhibition is 12%.

With `C[C@H](NC(=O)OC(C)(C)C)c1nnc(SCC(=O)Nc2ccc(Br)cc2)o1`, the inhibition is 18.7%.

Turning to `CC1O[C@@H](OC2C(O)C(C)O[C@H](OC(=O)[C@]34CCC(C)(C)C[C@H]3C3=CCC5[C@@]6(C)CC(O)C(O[C@@H]7OC(CO)C(O)[C@@H](O)[C@@H]7O)[C@@](C)(C(=O)O)C6CC[C@@]5(C)[C@]3(CO)CC4)C2O[C@H]2OC(C)[C@@H](O[C@@H]3OCC(O[C@@H]4OC(CO)C(O)[C@H](O)C4O)[C@@H](O)[C@@H]3O)[C@H](O)C2O)C(O)C(O)C1O` (some centres not stated), the inhibition is -20.6%.

As to `COc1cc(C(C(=O)NC2CCCC2)N(Cc2ccccc2)C(=O)c2snc(C(N)=O)c2N)ccc1O` (configuration not stated), the inhibition was 21.6%.

Turning to `C=CCOc1ccc(C(=O)Nc2ccccc2C(=O)N2CCCC2)cc1`, the inhibition is 2.51%.

As to `O=C1CCC/C=C/C[C@@H](CC(=O)N(CCO)Cc2ccccc2)C(=O)NC[C@H](c2ccccc2)O1`, the inhibition is -21.8%.

As to `CC(C)(C)NS(=O)(=O)CC12CCC(CC1=O)C2(C)C` (configuration not stated), the inhibition was 8.21%.

In the case of `Cc1c(NC(=O)CSc2nnc(-c3cccnc3)n2N)c(=O)n(-c2ccccc2)n1C`, the inhibition is -18.9%.

Regarding `CC(C)C[C@H](CO)Nc1nc(N(C)c2cccc(Cl)c2)c2ncn(C(C)C)c2n1`, the inhibition was 22.9%.

For the compound `COc1cccc(/C=C(/CC(=O)Nc2ccc(N3CCOCC3)cc2)c2nc3ccccc3s2)c1`, the inhibition was 18.2%.

On to `NC(=O)Nc1ccc(C(=O)OCC(=O)NC2CCCc3ccccc32)cc1` (configuration not stated), for which the inhibition was -3.47%.

On to `Cc1ccc(C(=O)NCC(=O)O)s1`, for which the inhibition was 14%.

Regarding `COc1ccc(-c2c(-c3ccc(OC)cc3O)nc(C)nc2C(F)(F)F)cc1`, the inhibition was 8.07%.

Regarding `CN(C)/C(CN1CCCCC1)=C1\N=C(c2ccccc2)OC1=O`, the inhibition is 0.454%.

`CCc1nnc(NC(=O)CCC(=O)N2CCN(c3cc(C)ccc3C)CC2)s1`: the inhibition was 13.7%.

On to `Cc1ccc(-c2nn(-c3ccccc3)cc2/C=C2\SC(=S)N(CCCCCC(=O)O)C2=O)o1`, for which the inhibition was 34%.

On to `CCCCCCSc1ccc([C@@H]2[C@H]3C(=O)N(CC)C(=O)[C@H]3[C@]3(C(=O)OC)CCCCN23)cc1`, for which the inhibition is 29.8%.

As for `OC(CNCC1CCCO1)Cn1c2ccc(Br)cc2c2cc(Br)ccc21` (configuration not stated), the inhibition is 101% (active).

As for `COc1ccccc1N1CCN(S(=O)(=O)c2ccc(Cl)cc2)CC1`, the inhibition was 0.916%.

Consider `CCN(CC)c1ccc(/C=N/NC(=O)c2cnccn2)c(O)c1`, for which the inhibition is 72.8% (active).

Regarding `COc1cccc2sc(N(CCCN(C)C)C(=O)CCS(=O)(=O)c3ccccc3)nc12`, the inhibition is 73.6% (active).

For `CSc1nc2c(c(=O)[nH]1)C(c1cccc(Cl)c1Cl)CC(=O)N2` (configuration not stated), the inhibition was -2.71%.

Regarding `C[C@@H](O)c1nc2ccccc2n1N`, the inhibition is -21.5%.

Turning to `CC[C@]1(C(=O)OC)[C@H]2C(=O)N(Cc3ccccc3)C(=O)[C@H]2[C@H]2CN=C(SCc3ccc(Cl)cc3)N21`, the inhibition is 99.6% (active).

Turning to `CC(Oc1ccc(Br)cc1)C(=O)NC1CCCCCC1` (configuration not stated), the inhibition was 0.219%.

Consider `C[C@@]12C(=O)N(c3cccc(Br)c3)C(=O)N1[C@H](c1ccc(Cl)cc1)[C@@H]1C(=O)N(C3CCCCC3)C(=O)[C@@H]12`, for which the inhibition is 49.2%.

Regarding `O=C(OC1CCOC1=O)c1ccc(-c2nc3ccccc3s2)s1` (configuration not stated), the inhibition is -9.1%.

Regarding `COc1ccc(C2CC(c3cccs3)=NN2c2nc(C)c(C(C)=O)s2)cc1OC` (configuration not stated), the inhibition is 67.5% (active).

Consider `COc1ccc(NS(=O)(=O)c2cc(NC(=O)COc3ccccc3F)ccc2OC)cc1`, for which the inhibition is 14.4%.

For the compound `Cn1c(C(=O)NCCc2ccsc2)cc2c(=O)n(C)c3ccccc3c21`, the inhibition is -6.58%.

As for `COc1cccc(NC(=O)CCc2nnc3ccc(N4CCC(C)CC4)nn23)c1`, the inhibition is 6.23%.

As to `O=S(=O)(NCCS(=O)(=O)N1CCN(c2ccccc2)CC1)c1ccc(F)cc1`, the inhibition is 23.9%.

In the case of `CC1(C)CC(=O)C=C(NCc2ccncc2)C1`, the inhibition is 27.3%.

Take `O=C(CSc1ncn[nH]1)N/N=C/c1ccc(F)cc1`: the inhibition is 1.12%.

Turning to `Cc1onc(-c2ccc(Cl)cc2)c1-c1ccnn1S(=O)(=O)c1ccc(Cl)cc1`, the inhibition is 16.6%.

For the compound `CCN(CC(=O)NCc1ccc(F)cc1)S(=O)(=O)c1ccc(Cl)s1`, the inhibition is -3.24%.

Regarding `Cc1ccc(C(=O)NNC(=O)c2cc3cc4ccccc4nc3s2)cc1`, the inhibition was 55.3% (active).

`CC(C)(C)[C@H]1C=C(C(=O)NCc2ccccc2)O[C@@H](OCc2ccc(CO)cc2)C1`: the inhibition is 29.5%.

Regarding `CC(C)c1cc(C(=O)O)n[nH]1`, the inhibition was 5.75%.

As for `Cc1ccc(NC(=O)c2ccc(CSc3ncnc4nc[nH]c34)cc2)c(C)c1`, the inhibition was -2.54%.

Regarding `O=C(/C=C/c1ccc(Cl)cc1Cl)c1cccnc1`, the inhibition is 17.5%.

Consider `Clc1ccc(C2[C@H]3CN(CC4CCCCC4)[C@H](c4ccccc4)C34CC2(c2cccnc2)C4)cn1` (some centres not stated), for which the inhibition is -0.579%.

As to `O=C(CCl)Nc1cccc(CP(=O)(c2ccccc2)c2ccccc2)c1`, the inhibition was 96.3% (active).

On to `Brc1ccccc1/C=N/Nc1nc2ccccc2o1`, for which the inhibition was 36.2%.

Take `CN1CCN(CC#CCC2(O)c3ccccc3-c3ccccc32)CC1`: the inhibition was 16.2%.

Turning to `Cc1cccc(N(CC(=O)N=Nc2c(O)[nH]c3ccccc23)S(C)(=O)=O)c1C`, the inhibition is -22.1%.

Consider `CC1=C/C(=N\OS(=O)(=O)c2ccccc2)C=CC1=O`, for which the inhibition is 89.3% (active).

For `Cc1ccc(CNC(=O)Cn2cnc3c(NCc4ccccc4)ncnc32)o1`, the inhibition was 28.2%.

Turning to `Cc1ccc(-c2cn3cc([N+](=O)[O-])ccc3n2)cc1`, the inhibition is -68.9%.

As for `CCCCCN(C(=O)CCC(=O)OCC(=O)NC1CCC(C)CC1)c1c(N)n(CCCC)c(=O)[nH]c1=O` (configuration not stated), the inhibition was -18.6%.

As to `COc1cccc2sc(N(CCCN(C)C)C(=O)C(c3ccccc3)c3ccccc3)nc12`, the inhibition was 92.5% (active).

`O=C(NCCC1=CCCCC1)c1ccc(-n2cncn2)cc1`: the inhibition was -91.1%.

In the case of `CCc1cc2cc(OC)ccc2nc1SCC(=O)Nc1cc(OC)c(OC)cc1C(=O)O`, the inhibition is 17%.

Take `CCSc1nc(O)c(C(c2cccc(OC)c2)c2c(O)nc(SCC)[nH]c2=O)c(=O)[nH]1`: the inhibition is -27.3%.

Turning to `CC(=O)c1ccc(Oc2cc(C)nc(-n3nc(C)cc3C)n2)cc1`, the inhibition was 59.2% (active).

Regarding `Cc1csc(=O)n1CCC(=O)OCC(=O)NNC(=O)c1ccc(Br)cc1`, the inhibition is 8.79%.

With `Cc1cc(C)n(-c2ccc(C(=O)O)cc2[N+](=O)[O-])n1`, the inhibition was -9.75%.

In the case of `Cc1[nH]n(-c2ccc([N+](=O)[O-])cc2)c(=O)c1C=NCCN1CCN(C(=O)c2ccccc2F)CC1`, the inhibition was -5.19%.

On to `CCOC(=O)c1ccc(NC(=O)CCn2c(=O)oc3ccccc32)cc1`, for which the inhibition is 8.91%.

As to `CCN1CCN(c2ccc(S(=O)(=O)N3CCCCC3)cc2NC(=O)c2cccc(NC(C)=O)c2)CC1`, the inhibition is 12%.

As to `CSc1ccc(-c2c(C#N)c(N)nc3c2c(C)nn3-c2ccccc2)cc1`, the inhibition is 40.5%.

As to `CCS(=O)(=O)c1ccc(C(=O)NC)c(Cl)c1Cl`, the inhibition is 13.4%.

Turning to `CN(C)CCNC(=O)/C(=C/c1cccc([N+](=O)[O-])c1)NC(=O)c1ccccc1`, the inhibition is -8%.

For `COc1ccc(Cl)cc1NC(=O)CN(C)C(=O)c1cc2ccccc2cc1OC`, the inhibition was 29.4%.

For `COc1ccc(S(=O)(=O)NCCc2c[nH]c3ccccc23)cc1OC`, the inhibition was 6.22%.

For the compound `COC(=O)Cc1[nH]n(-c2nc3ccccc3s2)c(=O)c1C(C)=Nc1ccc(OC)cc1`, the inhibition was 77.3% (active).

Turning to `O=C(CSc1nc2ccccc2c(=O)[nH]1)Nc1nc(-c2ccc(Br)cc2)cs1`, the inhibition was 75.5% (active).

A word on the inhibition: it is the change of the read-out against control, counted positive when it falls.
